Source: PubChem
An excerpt weighted towards active compounds, which were near 1.8% of everything screened.
EWS-Fli block: blocks EWS/Fli oncoprotein-driven transcription. A673 NR0B1-luciferase reporter, viability-normalised. inhibition, % at 12.6 µM. 350,000 tested, 0.67% active. AID 651661;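 active = mean inhibition of at least 50% after viability correction, with every replicate also passing that limit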;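 also: firefly luciferase signal divided by Alamar Blue viability fluorescence both relative to DMSO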
LGR2 antag: blocks bursicon-induced cAMP signaling via Drosophila LGR2. HEK293 LGR2, CRE-luciferase, bursicon-stimulated, 4 h. inhibition, % at 9.99 µM. 380,000 tested, 0.35% active;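 active = drop in luminescence signal, shown as inhibition above about 50% in the replicate tests, limit read from the data, passing the limit was not always enough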;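 also: agonist challenge used bursicon conditioned medium at about half maximal strength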
RAD52 inh: inhibitors of human RAD52 DNA annealing. P43351. recombinant RAD52 DNA annealing, FRET fluorescence. inhibition, % at 18.7 µM. 360,000 tested, 0.46% active;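 active = every replicate showing at least 50% inhibition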
RAD54 branch: blocks human RAD54 Holliday junction branch migration; FAM/BHQ fluorescence; Q92698; inhibition, % at 10.4 µM; 360,000 tested, 0.14% active; AID 602329;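 active = mean normalized replicate activity at least 40 and at least half of replicates scoring 40 or more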;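 also: inhibitors cause a drop in the FAM fluorescence signal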
Target sequence (Q92698 whole entry, looked up): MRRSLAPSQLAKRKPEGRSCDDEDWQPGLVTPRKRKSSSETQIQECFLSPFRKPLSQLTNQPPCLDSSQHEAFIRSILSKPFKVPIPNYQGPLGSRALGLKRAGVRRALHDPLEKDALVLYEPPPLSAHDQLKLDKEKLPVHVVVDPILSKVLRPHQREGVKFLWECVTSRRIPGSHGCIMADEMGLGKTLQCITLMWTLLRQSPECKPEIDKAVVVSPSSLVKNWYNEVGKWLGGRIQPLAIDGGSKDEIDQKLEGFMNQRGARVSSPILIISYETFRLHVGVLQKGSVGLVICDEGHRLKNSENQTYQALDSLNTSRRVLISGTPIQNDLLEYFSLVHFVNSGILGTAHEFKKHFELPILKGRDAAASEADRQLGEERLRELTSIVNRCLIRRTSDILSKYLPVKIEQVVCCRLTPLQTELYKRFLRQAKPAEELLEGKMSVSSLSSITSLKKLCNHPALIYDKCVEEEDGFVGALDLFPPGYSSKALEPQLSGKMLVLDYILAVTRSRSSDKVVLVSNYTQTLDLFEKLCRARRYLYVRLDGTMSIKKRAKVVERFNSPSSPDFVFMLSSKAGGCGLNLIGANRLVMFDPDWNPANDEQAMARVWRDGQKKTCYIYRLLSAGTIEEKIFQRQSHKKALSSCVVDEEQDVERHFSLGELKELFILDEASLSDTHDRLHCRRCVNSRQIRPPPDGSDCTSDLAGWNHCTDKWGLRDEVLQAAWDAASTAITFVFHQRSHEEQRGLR
GSIS activator: GLuc luminescence reporter in INS-1E cells, primary screen for activators of glucose-dependent secretion of insulin. INS-1E GLuc reporter insulin secretion, 2-3 h. activation, % at 16.6 µM. 370,000 tested, 0.61% active. AID 743287;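 active = lowest replicate activation of at least 40%, so every replicate reaches that level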
F508del corr: CFTR F508del correction in bronchial cells | activity (quench increase), % at 7.58 µM | AID 720511 | 350,000 tested, 0.36% active | CFBE cells, YFP halide quenching; stimulated with forskolin plus potentiator P3; % fluorescence drop versus neutral controls;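 active = mean added fluorescence quench of at least 8% versus neutral control, with both replicates also reaching 8%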;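 also: cells transiently co-express mutant CFTR-F508del with the halide-sensitive YFP; corrector assay measuring rescue of mutant channel to the surface after 24 h compound exposure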
Numbers stand for hits; . = inactive; / = not tested or not shown; ! = a repeat was not active.

SMILES	EWS-Fli block	LGR2 antag	RAD52 inh	RAD54 branch	GSIS activator	F508del corr
C#CCOCCOCCOCCNc1nc(N2CCN(C(=O)[C@H](CCCCN)n3cc(CN)nn3)CC2)nc(N2CCN(C(=O)[C@H](CCCCN)n3cc(CN)nn3)CC2)n1	.	.	61	.	.	.
COC(=O)C1=C(C)N(Cc2cccc(C(F)(F)F)c2)C(=NCc2ccc(OC)cc2)NC1c1ccccc1C(F)(F)F (centres undefined)	.	.	.	/	40.3	.
COc1ccc(CN(C)C[C@@H]2OCCCC[C@H](C)Oc3ccc(NC(=O)Nc4ccc(C(F)(F)F)cc4)cc3C(=O)N([C@@H](C)CO)C[C@H]2C)cc1	72	/	52	.	.	.
CSc1ccccc1C(=O)Nc1cccc(C)c1	/	/	/	.	/	/
C[C@@H]1CN([C@H](C)CO)S(=O)(=O)c2ccc(C#Cc3ccc(F)cc3)cc2O[C@@H]1CN(C)C(=O)CN(C)C	.	.	65.2	.	.	.
Cc1ccc(C2C(=O)N(C3CCC(C)CC3)CC(=O)N2C2CCCC2)cc1 (centres undefined)	/	.	/	.	.	/
O=C(c1cnccn1)N1CCc2c([nH]c3ccccc23)C1c1cccc(Cl)c1 (centres undefined)	.	.	.	.	.	.
COc1ccc(C(NC(=O)c2cc(OC)ccc2OC)c2ccccc2)cc1 (centres undefined)	.	.	.	.	.	.
COc1ccc(-c2cc3ccc(OC)cc3cn2)cc1	57.6	67.5	.	.	.	.
O=C(COc1cccc2ccccc12)NNC(=O)C1CCCO1 (centres undefined)	/	.	/	.	.	/
CCNC1=C(Cl)C(=O)c2ccccc2C1=O	/	/	/	.	/	/
C#CCOc1ccc(C2C3=C(COC3=O)Nc3cc4c(cc32)OCO4)cc1OC (centres undefined)	58	.	.	/	.	.
Clc1ccc(-c2ccnc(Oc3ccc4ccccc4c3)n2)cc1	/	.	/	.	114	/
C[C@@H]1CCCCO[C@H](CN(C)C(=O)Cc2ccccc2)[C@H](C)CN([C@@H](C)CO)C(=O)c2cc(NS(=O)(=O)c3cccs3)ccc2O1	.	.	.	.	.	.
CCOc1cc(/C=N/NC(=O)CCn2nnc3ccccc32)ccc1O	.	.	.	/	78	.
CC(C)C#Cc1cnc2c(c1)C(=O)N([C@H](C)CO)C[C@@H](C)[C@H](CN(C)C(=O)c1ccc3c(c1)OCO3)O2	.	.	.	.	.	.
Cc1ccc2nc(N(CCCN(C)C)C(=O)CCc3ccccc3)sc2c1	.	.	.	/	/	.
Cc1ccc(NC(=O)CSc2nc3ccccc3c(=O)n2CCCC(=O)NCCCN2CCOCC2)cc1C	.	.	.	/	.	.
O=c1[nH]c(-c2ccccc2)cs1	.	.	.	.	.	.
COc1ccc(CCNc2ccncn2)cc1OC	/	.	/	/	45.4	/
CO[C@H]1CN(C)C(=O)c2cc(NC(=O)C3CC3)ccc2OC[C@H](C)N(Cc2nccs2)C[C@@H]1C	.	.	.	.	.	.
CCN(CC)CCNC(=O)c1ccc2c(c1NCCO)C(=O)c1ccccc1C2=O	.	/	87	122	.	.
Cc1cc2c(cc1S(=O)(=O)N(C)c1ccccc1)n(C)c(=O)n2C	.	.	.	.	.	.
Cc1ccc(NC(=O)CN(C(=O)N2CCN(C)CC2)S(=O)(=O)c2ccc(C)cc2)cc1	.	.	.	.	45	.
CCN(c1c(C)n(C)n(-c2ccccc2)c1=O)S(C)(=O)=O	/	/	/	.	/	/
SMILES	EWS-Fli block	LGR2 antag	RAD52 inh	RAD54 branch	GSIS activator	F508del corr
COc1ccccc1CN1CCC(n2nccc2NC(=O)c2ccccc2Cl)CC1	/	.	.	.	.	.
COc1ccc(/C=N\NC(=O)COc2ccccc2Cl)cc1Cn1nc(C)cc1C	/	/	/	.	/	/
CCSC1=N/C(=C\c2ccc3c(c2)OCO3)C(=O)S1	/	.	/	.	.	/
CCN(CCCNC(=O)C1CCC(=O)N1Cc1ccccc1Cl)c1cccc(C)c1 (centres undefined)	/	.	/	.	.	/
CC[C@H](C)[C@@H]1NC(=O)c2cc([N+](=O)[O-])cc(F)c2NCCCC[C@@H](C(N)=O)NC(=O)[C@H](CCCCN)NC1=O	.	/	65.0	.	/	.
COc1ccc2nc(Nc3nc(CSc4nc5ccccc5[nH]4)cc(=O)[nH]3)nc(C)c2c1	/	87	.	.	.	/
O=C(N=Nc1c(O)[nH]c2ccc(Br)cc12)c1ccccc1-n1cccc1	.	.	.	.	.	13
COc1ccc(CCNc2ccncn2)cc1	/	/	/	.	/	/
C[C@@H]1CN([C@H](C)CO)S(=O)(=O)c2ccc(C#Cc3ccc(F)cc3)cc2O[C@H]1CN(C)C	.	.	.	.	.	/
CCOc1ccc(-c2ccc(SC)nn2)cc1	79.0	99.1	.	.	.	.
C[C@H](CO)N1C[C@H](C)[C@H](CN(C)C(=O)Nc2ccc(C(F)(F)F)cc2)OCCCC[C@H](C)Oc2ccc(NC(=O)NC3CCCCC3)cc2C1=O	.	55	/	.	.	.
CCC/C(=C1/c2ccccc2C(=O)N1c1ccccc1)c1ccc(O[C@@H]2CCCCO2)cc1	.	.	.	.	.	.
COc1ccc(CN2C(=O)C(CC(=O)NCCN3CCOCC3)CC(C(=O)N(C)C)=C2C)cc1 (centres undefined)	.	.	.	.	/	.
C[C@@H]1CN([C@@H](C)CO)C(=O)Cc2cc(NC(=O)Nc3ccc(C(F)(F)F)cc3)ccc2O[C@@H]1CN(C)C(=O)Nc1ccc2c(c1)OCO2	68.1	.	/	.	.	.
Cc1cnc(NC(=O)COc2ccccc2Cl)s1	/	91	/	.	.	/
NCCOc1ccccc1-c1ccccc1	/	/	/	.	/	/
Cc1cccc(OCc2nc3ccccc3n2C)c1	.	.	.	.	.	.
C/C=C/c1ccc(C2[C@@H]3CN(Cc4ccc5c(c4)OCO5)C[C@H]2N3)cc1 (some centres undefined)	.	.	61.3!	/	.	.
Cc1cccc(NC(=O)c2cc([N+](=O)[O-])ccc2NCC2CCCO2)n1 (centres undefined)	.	.	.	/	.	.
C[C@@H]1CN([C@H](C)CO)C(=O)c2cc(NS(=O)(=O)c3ccc(Cl)cc3)ccc2O[C@@H](C)CCCCO[C@H]1CN(C)Cc1ccc(C(F)(F)F)cc1	61.9	.	.	.	.	.
COc1cccc(C#Cc2ccc([C@@H]3[C@@H](C#N)N(C(=O)C4CCOCC4)[C@H]3CO)cc2)c1	.	.	.	.	.	.
Oc1ccccc1C1=NOC(O)(C(F)F)C1 (centres undefined)	/	/	/	.	/	/
CC[C@@H](C)[C@@H]1CN([C@@H](C)CN2CCC[C@H]2CN2C(N)=NC[C@H]2CC(C)C)C(=N)N1CCc1ccc(Cl)c(Cl)c1	.	.	.	.	.	.
C[C@H]1CCCCO[C@@H](CN(C)Cc2ccc(C(F)(F)F)cc2)[C@@H](C)CN([C@@H](C)CO)C(=O)c2cc(NS(=O)(=O)c3ccc(F)cc3)ccc2O1	.	.	.	.	.	.
COc1ccc(OC)c(Nc2cc3ccccc3c(=O)[nH]2)c1	61.5	.	.	.	.	.
CCSC(=O)N1c2ccc(OC)cc2C=CC1C#N (centres undefined)	.	.	.	/	/	15
Cc1cccc(C)c1-n1nnnc1C1(C)CCC(=O)N1Cc1cccs1 (centres undefined)	.	.	.	/	53	.
C[C@@H]1CN([C@H](C)CO)C(=O)CCCn2cc(nn2)CO[C@H]1CN(C)C(=O)Nc1ccc(N2CCN(C)CC2)cc1	.	.	62.4	.	.	.
Cc1ccc(Nc2nc(NCc3ccco3)c3ccccc3n2)cc1	.	96	.	.	.	.
Cn1c(/C=C/c2ccccc2)nc2ccccc21	59	80	.	/	.	.
